# Screening data as filed in PubChem BioAssay.
# Only some compounds are listed: those with a hit (about 2% of all), similar ones and a draw of the others.
# BJeLR viability = BJeLR cell viability loss. BJeLR (HRASV12) viability, CellTiter-Glo ATP luminescence, 48 h. inhibition, % (no concentration beside the values). 0.17% of 300,000 active. AID 1554; in the data active = inhibition above about 50%
# CCHF vOTU inh-1 = blocks the CCHF virus ovarian tumor domain protease; inhibition, % at 11.5 µM; 0.55% of 370,000 active; CCHFV vOTU protease, Pep-AMC fluorescence
# PfHsp40 rescue = rescue of PfHsp40-mediated yeast toxicity; S. cerevisiae expressing PfHsp40, growth rescue, ATP luminescence; growth rescue, % at 12.5 µM; 0.68% of 340,000 active; AID 504582; in the data active = growth rescue above about 28%, passing the limit was not always enough;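 note: yeast W303a lacking pdr1 and pdr3 grown in galactose medium; growth measured after three days at 30 °C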
# Yp Topo-I inh = inhibitors of Yersinia pestis topoisomerase I. Y. pestis Topo-I cleavage product accumulation, plate reader. activity, % at 10 µM. 0.064% of 360,000 active; in the data active = activity above about 50%, passing the limit was not always enough
# PrPC surface inh = cell surface PrPC inhibition, primary TR-FRET screen; AID 720596; 0.43% of 370,000 active; inhibition, % at 13.8 µM; TR-FRET read-out; in the data active = inhibition above about 24%
# PrP UTR inh = inhibition of PrP 5' UTR reporter expression; 0.35% of 340,000 active; AID 488862; cell-based PrP 5' UTR mRNA reporter, plate reader; inhibition, % (test concentration not listed); in the data active = inhibition above about 52%
# CCHF vOTU inh-2 = CCHFV vOTU protease inhibition, confirmation. shares compounds with CCHF vOTU inh-1. Recombinant CCHFV vOTU, Pep-AMC fluorescence. inhibition, % at 11.5 µM. 17% of 1,900 active
# Numbers stand for hits; n = inactive; u = inconclusive; x = not tested or not shown; ! = not confirmed by another sample. Cut-off read from the data, not from the text of the source, unless noted: active = inhibition above about 30%; inactive = the rest.
SMILES,BJeLR viability,CCHF vOTU inh-1,PfHsp40 rescue,Yp Topo-I inh,PrPC surface inh,PrP UTR inh,CCHF vOTU inh-2
COC(=O)c1cccc(Cn2ccc3ccc(-c4ccc5ccn(C(=O)c6ccc(C)cc6)c5c4)cc32)c1,x,n,x,x,n,x,x
CCOC(=O)[C@]12CCCC3=C1N(CCC3)C(=O)[C@@H](CC(=O)N1CCN(C(=O)C3CC3)CC1)C2,x,n,x,x,n,x,x
Cc1ccnc(SCc2cc(=O)c(OC(=O)c3ccc(C)c([N+](=O)[O-])c3)co2)n1,x,x,x,x,n,x,x
Cc1ccc(C(O)c2ncc(-c3ccc(F)cc3)[nH]2)c(C)c1 (stereo not given),x,31,x,n,n,x,n
C[C@@H]1CN([C@H](C)CO)C(=O)c2cc(Br)cnc2O[C@H]1CN(C)C(=O)c1ccccc1,x,34,x,n,n,x,n
COc1ccccc1CNC(=O)C1CCC(CNc2c(N3CCC(C)CC3)c(=O)c2=O)CC1 (stereo not given),n,31,n,n,n,n,n
O=C(C(=O)N1CCN(S(=O)(=O)c2ccccc2)CC1)c1cccc(C(F)(F)F)c1,x,n,x,x,n,x,x
O=C(COC(=O)c1ccc([N+](=O)[O-])s1)Nc1ccccc1,n,61,n,n,n,n,75
O=C(Nc1sc2c(c1C(=O)O)CCCCC2)c1ccccc1F,n,37,n,n,n,n,n
CCOc1ccc(/C=C2\NCCc3cc(OCC)c(OCC)cc32)cc1OCC,x,n,x,x,n,x,x
CC(N)c1csc(Nc2ccc(C(=O)c3ccccc3)cc2)n1 (stereo not given),x,n,x,n,n,x,x
COc1ccc(NC(=S)N(CCC(C)C)C2CCN(C(C)C)CC2)cc1,n,n,n,n,n,n,x
COc1ccc(-c2nnc(SCC(=O)NN=C/C=C\c3ccco3)n2-c2ccc(OC)cc2)cc1,x,n,x,x,n,x,x
Cc1c(C)n(Cc2ccc(-c3ccccc3C(=O)O)cc2)c2ccc(C(=O)N[C@@H](C)c3ccc(Br)cc3)cc12,x,33,x,x,n,x,n
O=C(NC(=S)Nc1ccc(S(=O)(=O)Nc2nccs2)cc1)c1ccc(F)c(F)c1,n,42,n,n,n,n,n
CCCCC[C@@H]1C=C(C(=O)O)[C@H](c2cccc(C)c2)N1S(=O)(=O)c1ccc(C)cc1,x,32,n,n,n,n,n
C=CCc1cccc(/C=N/c2ncccc2O)c1O,n,59,n,n,n,n,n
O=C(Nc1ccc(O)cc1C(=O)O)c1ccc(NC(=O)c2ccco2)cc1,x,37,n,n,n,n,n
CCC(=Nc1ccc(N)cc1)C1=C(O)C(C(=O)OC)C(C)(C)CC1=O (stereo not given),n,105,n,n,n,n,n
O=C(c1ccccc1)c1ccc2ccccc2c1,x,n,n,n,n,n,x
Cc1cccc(-c2cccc3c4c([nH]c23)[C@@H]2C[C@H]3[C@@H](CN2CC4)[C@H](C)ON3C)c1,x,n,x,x,n,x,x
COc1ccc2c(C)cc(SCC(=O)NC3CCCC3)nc2c1,x,n,n,n,n,n,x
O=C(O)c1ccccc1NS(=O)(=O)c1ccc(NNC(=S)Nc2ccc(OC(F)F)cc2)c([N+](=O)[O-])c1,n,70,n,n,n,n,65
CC1=CC(C)(C)N2C(=O)C(=Nc3ccc(O)cc3)c3cccc1c32,n,82,n,n,n,n,n
C[C@H]1CN(S(=O)(=O)C(C)(C)C)[C@@H](CCO)/C1=C\CCO,x,n,x,x,n,x,x
SMILES,BJeLR viability,CCHF vOTU inh-1,PfHsp40 rescue,Yp Topo-I inh,PrPC surface inh,PrP UTR inh,CCHF vOTU inh-2
COc1ccc(C(=O)NNC(=O)CSc2ccccc2)cc1,n,n,n,n,n,n,x
O=C(N/N=C/c1ccc(O)cc1)c1cccc(N/N=C/c2ccc(O)cc2)c1,n,n,n,n,n,n,x
CC(Cc1ccccn1)NC(=O)c1ccc(OC2CCN(CCc3ccccc3)CC2)cc1 (stereo not given),n,n,n,n,n,n,x
Cc1ccc(/C=N/Nc2nc(C)cc(C)n2)cc1,n,n,n,n,n,n,x
CCCCCCCCCCCCCCCC[N+](C)(C)Cc1ccc(F)cc1,x,56,n,n,n,n,57
O=C(Nc1cc([N+](=O)[O-])ccc1O)NC1CCS(=O)(=O)C1 (stereo not given),x,36,n,n,n,n,n
S=c1[nH]nc(-c2n[nH]c3c2CCC3)n1N=Cc1ccc(Br)s1,x,n,x,x,n,x,x
O=C(OCc1nnc(-c2ccccc2)o1)c1ccc([N+](=O)[O-])s1,x,77,u,n,n,n,86
COc1ccc2nc(C)cc(SCC(=O)O)c2c1,n,n,n,n,n,n,x
COC(=O)[C@]12C[C@H](CC(=O)NCC34CC5CC(CC(C5)C3)C4)C(=O)N(Cc3ccccc3)C1=C[C@H](C1CCCC1)O[C@@H]2C,x,n,x,x,n,x,x
O=C(NCc1ccccc1)c1nc2c(nnn2Cc2cccc(Cl)c2)c(=O)[nH]1,n,45,n,n,n,n,n
CS(=O)(=O)N1CCC(C(=O)NCC2COc3ccccc3O2)CC1 (stereo not given),x,n,x,x,n,x,x
COc1cc(COC(=O)Oc2ccc(CNC(C)=O)cc2OC)c([N+](=O)[O-])cc1OC,n,31,n,n,n,n,n
COC(=O)C[C@@H]1C[C@H]2c3cc(NC(=O)Nc4ccccc4F)ccc3O[C@H]2[C@@H](CO)O1,x,n,x,x,n,x,x
CC(=NNC(=S)Nc1ccc(C)cc1)c1ccccn1,x,n,n,n,n,n,x
CN(C)c1cc(Cl)c2nonc2c1N,n,71,n,n,n,n,n
CCCCc1nnn2c1C1c3cc(Br)ccc3CCN1C(=O)C2 (stereo not given),x,n,x,x,n,x,x
Cc1cc(C(N)=O)c2ccccc2n1,n,n,n,n,n,n,x
COC(=O)[C@]12CCCCC=C1N(Cc1ccc(Cl)cc1Cl)C(=O)[C@H](CC(=O)NCCCCc1ccccc1)C2,x,33,x,x,n,x,n
COc1cc(-c2nnc(-c3cccnc3)o2)cc(OC)c1OC,n,n,n,n,n,n,x
COc1ccc(N2C[C@@]3(O)CC[C@@H](O)[C@@H](OC)[C@@H]3[C@@](C)(O)[C@@H]2CC=C(C)C)cc1,x,n,x,x,n,x,x
N#Cc1c(NC(=O)c2ccc(Br)o2)n(-c2ccccc2)c2nc3ccccc3nc12,n,30,n,n,n,n,n
C(=N\Nc1nc(-c2ccccc2)cs1)/c1ccco1,n,31,n,n,n,n,n
O=C(CSc1nnc(SCc2cccc3ccccc23)s1)Nc1ccccc1-c1ccccc1,x,n,x,x,n,x,x
CCc1ccc(S(=O)(=O)/N=C2\C=C(NS(=O)(=O)c3ccccc3)C(=O)c3ccccc32)cc1,n,54,n,n,n,n,n
N#Cc1cc2ccc(N3CCOCC3)cc2cc1C#N,n,73,n,n,n,n,n
